# In the library only some 2.1% were active in any assay of this set; here they are far more common.
# PABP FP inh – PABP poly(A) RNA binding inhibitors, primary screen, biochemical, fluorescence polarization, uHTS; Polyadenylate-binding protein 1 (Homo sapiens), P11940; inhibition, % at 35 µM; 290,000 compounds, 1% hits; AID 2014, 2009;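 note: calls also rest on retests at 20 µM and on dose response follow-up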
# NRP1-CendR mod – modulators of CendR peptide binding to NRP-1, primary screen, biochemical, fluorescence polarization, uHTS. Neuropilin-1 (Homo sapiens), O14786. FAM-RPARPAR peptide binding to NRP-1. inhibition, % at 25 µM. 360,000 compounds, 0.85% hits;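 active = inhibition or corrected inhibition above about 18%, plus a signal ratio from 0.5 to 1.5, limit read from the data, passing the limit was not always enough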
# PABP1 MLLE inh – inhibitors of PABP1 MLLE–PAM2 peptide binding, primary screen, biochemical, fluorescence polarization, FITC-PAM2, GST-MLLE; Polyadenylate-binding protein 1 (Homo sapiens), P11940; inhibition, % at 20 µM; 360,000 compounds, 0.36% hits; AID 588489, 2011; in the data active = inhibition above about 35%, passing the limit was not always enough;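 note: plate controls were DMSO wells with GST-MLLE for no effect and wells lacking GST-MLLE protein for full effect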
# eIF4H FP inh – human eIF4H binding inhibitors, primary screen, translation initiation inhibitor project, biochemical, uHTS, fluorescence polarization. 290,000 compounds, 0.94% hits. eIF4H fluorescence polarization binding assay. inhibition, % at 35 µM. Eukaryotic translation initiation factor 4H (Homo sapiens), Q15056;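 note: calls also rest on retests at 20 µM and on dose response follow-up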
# Active calls of the source: *; ? = inconclusive; · = not tested or not shown; + = active, no number. Unless noted, the rule behind the calls is not given here.
SMILES,PABP FP inh,NRP1-CendR mod,PABP1 MLLE inh,eIF4H FP inh
CC(C)(C)NC(=S)NC(=O)C12CC3CCC(CC(C3)C1)C2,2.2,-0.1,23.3,-7.7
COc1cccc(-c2cnc(C(O)c3ccc(Cl)cc3)[nH]2)c1 (stereo not drawn),·,9.2,2.5,·
O=C(O)c1cc(-c2ccc(/C=C3\NC(=O)N(c4ccccc4)C3=O)o2)ccc1Cl,35.0,-45.6,-3.5,41.0
CCOC(=O)c1cccc(-n2cccc2/C=C2\NC(=O)N(CC(=O)O)C2=O)c1,·,-14.4,-1.3,·
O=C(COC(=O)c1cc(Br)ccc1O)Nc1cccnc1Cl,·,-5.8,-2.7,·
O=C(NN1CCOCC1)c1ccc(Cl)cc1[N+](=O)[O-],-5.8,7.5,1.6,-10.2
CC(=O)c1ccc(NC(=O)C2CCCNC2=O)cc1 (stereo not drawn),1.3,-0.2,40.4*,-1.1
CCCc1nc2sc3c(SCC(=O)NCc4ccco4)ncnc3c2c2c1CCC2,58.5*,-57.8,10.1,78.1*
C=CCn1c(-c2cc3cccc(OC)c3o2)n[nH]c1=S,+,-7.2,-10.5,?
COc1ccc2cc(C(=O)NCc3ccco3)c(=O)oc2c1,1.5,0.5,-10.3,-3.8
CCOC(=O)C1(Cc2ccccc2)CCN(Cc2cccn2-c2nccs2)CC1,-3.4,33.0*,-10.0,-9.0
CC(C)NC(=O)C1C(c2ccc(C(F)(F)F)cc2)=Nc2ccccc2N1C(=O)c1cccc2ccccc12 (stereo not drawn),·,-0.9,·,·
COc1ccc(OC)c(NC(=O)C2=C(C)NC(=O)NC2c2cccs2)c1 (stereo not drawn),-0.9,-5.5,-6.3,7.1
Cc1ccc(S(=O)(=O)N(C)C)cc1NC(=O)C1CCN(C(=O)Nc2ccccc2)CC1,·,1.0,8.1,·
Cn1c(SCC(=O)Nc2sccc2C(N)=O)nc2ccccc2c1=O,·,-13.3,-6.3,·
CCOc1ccc(OCC)c(S(=O)(=O)n2cnc(C)c2)c1,3.1,-2.3,3.8,3.9
CCN(C(=O)CN1CCCCC1C)c1c(N)n(Cc2ccccc2)c(=O)[nH]c1=O (stereo not drawn),·,-4.4,-1.3,·
O=C(O)c1cc(-c2ccc(/C=c3\sc4nc5ccc(Br)cc5n4c3=O)o2)ccc1Cl,53.9*,·,·,55.2*
Cc1[nH]c2ccccc2c1/C=C(\C#N)C(=O)NC(C)c1ccccc1 (stereo not drawn),56.8*,-6.5,-120.7,-10.2
CC(=O)c1ccc(NC(=O)c2noc3c2CCC3)cc1,-16.3,6.8,15.3,76.3
CCN(CC)c1nc(C#N)cc(-c2ccc(OC)cc2)n1,-12.2,24.1*,-0.7,-4.8
CCOc1ccc(N2C(=O)CC(N3CCN(c4ccc(Cl)cc4)CC3)C2=O)cc1 (stereo not drawn),2.7,21.9*,31.8,-3.5
CC1CCN(C(=O)CSc2nnc(-c3ccc(S(=O)(=O)N4CCOCC4)cc3)n2C)CC1,40.0*,8.8,-6.9,53.0*
CCC(C)(C)NC(=O)C(c1ccco1)N(C(=O)c1csnn1)c1cccc(F)c1 (stereo not drawn),6.9,33.6*,-4.0,0.2
O=C(Nc1nc(-c2ccncc2)cs1)c1ccco1,47.8,-10.8,-16.9,83.8*
SMILES,PABP FP inh,NRP1-CendR mod,PABP1 MLLE inh,eIF4H FP inh
CCc1ccc(OCC(=O)NC(NC(=S)Nc2ccccc2OC)C(Cl)(Cl)Cl)cc1 (stereo not drawn),+,-1.2,23.1,77.5*
NC(=O)c1ccsc1NC(=O)CSc1nc2ccccc2c(=O)n1CCCO,7.9,-4.9,50.7*,1.4
CCCCNC(=O)Cn1cnc2sc(C)c(S(=O)(=O)N3CCN(c4ccccc4OC)CC3)c2c1=O,11.5,-0.3,9.8,0.7
O=C1NC(c2ccccc2)=N/C1=C/c1ccco1,-28.8,-4.8,-0.2,92.0
O=C(CCN1C(=O)/C(=C/c2ccco2)SC1=S)Nc1ccc(O)cc1C(=O)O,93.8*,-77.3,11.2,100.6*
O=C(NC1(C(F)(F)F)NC(=O)N(Cc2ccccc2)C1=O)c1cccnc1 (stereo not drawn),-0.9,40.7*,-0.4,-4.3
Cc1ccc(CNC(=O)c2ccc(F)c(S(=O)(=O)N3CCOCC3)c2)cc1,·,-0.7,4.6,·
COc1ccc(C(=O)C[n+]2ccc3ccccc3c2C)cc1,51.3*,4.1,5.5,90.6*
Cc1cc2cc(CNC(=O)c3ccc(S(=O)(=O)N4CCOCC4)cc3)ccc2n1C,-15.2,27.5*,46.8*,18.2
Cc1c(Cl)cccc1NC(=O)NN1CCN(C)CC1,-9.8,-8.0,-3.6,-2.8
O=c1[nH]c(CN2CCCCC2)ccc1O,·,12.2,45.0*,·
COc1ccccc1S(=O)(=O)N(C)C[C@@H]1OCc2cnnn2CCCC(=O)N([C@H](C)CO)C[C@@H]1C,·,4.6,0.3,·
COc1ccc(N2C(=O)C3[C@@H](C2=O)C2(Cl)C(Cl)=C(Cl)C3(Cl)C2(OC)OC)cc1 (stereo partly drawn),-9.7,26.8*,11.9,-7.3
CCOC(=O)N1CCN(C(=O)C(CC(C)C)NS(=O)(=O)c2ccc(C)cc2)CC1 (stereo not drawn),·,22.1*,4.5,·
O=[N+]([O-])c1ccc(Nc2nc(N/N=C/c3cccc(F)c3)nc(N3CCCC3)n2)cc1,-18.7,1.5,29.9,-3.8
COc1ccc(NC(=O)Nc2ccc(Br)cn2)cc1OC,4.6,47.3*,-6.5,-4.0
COc1ccc(-n2c(C)cc(C(=O)Cn3nc(C(=O)O)c4ccccc4c3=O)c2C)cc1,5.9,29.8*,-0.6,4.7
COc1ccc2nc(NC(=O)c3cc(S(=O)(=O)N4CCOCC4)ccc3C)sc2c1,-9.3,25.6*,-11.2,5.5
O=C(CC1N=C2c3ccccc3N=C(SCc3ccc(F)cc3)N2C1=O)NCc1ccco1 (stereo not drawn),3.9,-4.9,10.1,27.6
CC(C)(C)NC(=O)C(c1ccc(-c2ccccc2)cc1)N(C[C@H]1CC[C@@H]([C@@H]2CC[C@H](CO)O2)O1)C(=O)c1ccccc1F (stereo partly drawn),·,-13.8,-0.9,·
O=C(OCc1cc2ccccc2[nH]c1=O)c1ccncc1,2.0,31.8*,-1.6,8.2
Cc1cccn2c(=O)c(/C=C(\C#N)S(=O)(=O)c3ccccc3)c(N3CCN(C)CC3)nc12,14.2,5.4,7.1,7.3
CCCn1c(CCC(=O)O)ccc1-c1ccc(OC)cc1,61.7*,-45.8,-24.9,53.0*
COc1ccc(C2=Nn3c(nnc3C(F)(F)F)SC2)cc1,4.2,-1.2,-20.2,-4.6
O=C(O)CSc1ncnc2sc3c(c12)CCC3,10.0*,-7.5,-1.1,59.7*
SMILES,PABP FP inh,NRP1-CendR mod,PABP1 MLLE inh,eIF4H FP inh
CCCc1nc2sc3ccccc3c(=O)c2c(=O)n1Cc1ccc(OC)cc1,10.9,-11.8,-6.1,-1.3
Cc1cc(C)c(NC(=O)CN(C)C(=O)CCN2C(=O)C3CCCCC3C2=O)c(C)c1 (stereo not drawn),·,-4.3,-1.2,·
CCOC(=O)CNc1ccc2c(c1)OCO2,104.9*,33.8*,127.4,?
COc1ccc(CN2CCN(Cc3cc4ccccc4o3)CC2CCO)cc1C (stereo not drawn),-6.3,-9.0,2.3,1.6
COC(=O)c1ccc(NS(=O)(=O)c2ccc3[nH]c(=O)oc3c2)cc1,20.9,-7.0,-25.1,65.5*
O=C(NC1CCCCC1)c1ccc(-c2cn[nH]c2)c2ccoc12,·,-1.8,4.3,·
